Measured values reported in PubChem BioAssay (NCI).
About 83,000 compounds went through this panel and 20% of them were active in at least one assay; those are over-represented in the sample as a whole.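 Cell lines were cultured in 96-well plates, exposed to a single compound concentration, and assessed for percent growth 48 hours later.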 Unmarked numbers belong to inactive results. The source made the active and inactive calls. How the source made its calls: active means growth percent below 10; inactive means the rest.

What was measured:
Experiment in all cases: NCI-60 one-dose screen, 48 h (100 = growth as untreated, 0 = no growth, -100 = all killed)
Settings in all cases: 10 µM
[1] = system: 786-0 renal
[2] = system: MALME-3M melanoma
[3] = system: MDA-MB-231 breast
[4] = system: UACC-257 melanoma
[5] = system: SK-MEL-28 melanoma
[6] = system: SK-MEL-2 melanoma
[7] = system: EKVX NSCLC
[8] = system: SN12C renal
[9] = system: TK-10 renal
[10] = system: CAKI-1 renal
[11] = system: A498 renal
[12] = system: OVCAR-8 ovarian
[13] = system: OVCAR-5 ovarian
[14] = system: IGROV1 ovarian
[15] = system: OVCAR-3 ovarian
[16] = system: HS 578T breast
[17] = system: NCI/ADR-RES ovarian
[18] = system: BT-549 breast
[19] = system: MDA-MB-435 melanoma
[20] = system: SW-620 colon

Row | Compound | growth [1] | growth [2] | growth [3] | growth [4] | growth [5] | growth [6] | growth [7] [%] | growth [8] | growth [9] [%] | growth [10] | growth [11] | growth [12] | growth [13] [%] | growth [14] | growth [15] | growth [16] | growth [17] | growth [18] | growth [19] | growth [20]
1 | COc1ccc2[nH]cc(-c3nc(N)nnc3-c3cn(C)c4ncc(Br)cc34)c2c1 | 12.8% | 28.7% | 21% | 39% | 37.5% | 36.2% | 35.1 | 17.8% | 11 | -0.341% (active) | -21.6% (active) | 1.18% (active) | 20.6 | 3.82% (active) | -0.754% (active) | 28.2% | 12.5% | -38.5% (active) | -38.8% (active) | 17.8%
2 | Cn1cc(-c2nc(N)nnc2-c2c[nH]c3ccccc23)c2cc(Br)cnc21 | 28.4% | 36.7% | 16.3% | 46% | 39.8% | 24.7% | 29.8 | 17.7% | 64.2 | 11.9% | 96.3% | 5.76% (active) | 21.8 | 23.2% | 9.25% (active) | 40.7% | 3.11% (active) | -29.6% (active) | -25.2% (active) | 24.7%
3 | COc1ccccc1-n1cc(C#N)c(N)c1C(=O)c1ccc(Cl)cc1Cl | 52.8% | 37.6% | 46.4% | 52.7% | 57.5% | -51.3% (active) | 29.6 | 35% | 55.8 | 33.8% | -0.709% (active) | 34.7% | 49.9 | 38% | 17.8% | -2.89% (active) | 16.4% | 31.4% | -38.3% (active) | 25%
4 | O=C(CC(=O)Nc1ccc(Oc2ncnc3scc(Nc4n[nH]c(=S)s4)c23)cc1)Nc1ccc(Cl)cc1 | 101% | 109% | 73.8% | 104% | 101% | 98.3% | 75.6 | 88.1% | 137 | 62.9% | 108% | 93.5% | 79 | 62.2% | 82.7% | 86% | 89.6% | 80.2% | 83.2% | 93.5%
5 | Cc1ccc2c(c1)C(=O)/C(=C/c1ccc([N+](=O)[O-])cc1)S2 | 101% | 97.8% | 98.1% | 101% | 109% | 101% | 91.6 | 93.4% | 135 | 61.9% | 114% | 105% | 82.9 | 63.8% | 103% | 86% | 95.3% | 101% | 98.9% | 49.4%
6 | O=C(CN1CCN(c2ncnc3c2cnn3-c2ccccc2)CC1)Nc1ccc(Br)cc1 | -61.7% (active) | -54.4% (active) | 66.7% | 58.7% | 72% | 29.9% | 46.9 | 39.1% | 121 | -57% (active) | 90.9% | 64.7% | 78.2 | 58.1% | 60.6% | 70.7% | 56.1% | 50% | 53.2% | 78.1%
7 | CC1(C)CC[C@]2(C(=O)O)CC[C@]3(C)C(=CCC4[C@@]5(C)C[C@@H](O)[C@@H]6OC(c7cccc(F)c7)OC[C@@]6(C)C5CC[C@]43C)C2C1 (stereo not given in full) | 59.3% | 70% | 60.7% | 67.8% | 66% | 51.1% | 19.2 | 28.2% | 32.4 | 49% | 78.7% | 31.7% | 73.2 | 75.4% | 37.9% | 66.4% | 43.7% | 39% | 58.1% | 31%
8 | CCOc1ccc(/C=N/NC(=O)Cn2nc(Cc3ccc(OC)cc3)c3onc(C)c3c2=O)cc1 | -40.3% (active) | -14.5% (active) | 20.7% | 62.1% | 11.5% | 55.9% | 33.8 | -6.22% (active) | 50.2 | 5.68% (active) | 48.2% | 16.9% | 44.9 | 25.7% | 13.7% | 1.74% (active) | 13.2% | 23.7% | 50.5% | 23%
9 | O=C1NC2C=CC=CC2/C1=C1/SC(=S)N(C2CC(=O)N(c3ccc(Br)cc3)C2=O)C1=O (stereo not given) | 97.5% | 97.6% | 101% | 95.9% | 101% | 107% | 92.6 | 96% | 124 | 77.1% | 129% | 97.6% | 104 | 100% | 92.2% | 98.9% | 95.6% | 101% | 95.7% | 93.4%
10 | COc1ccc(OC)c(-n2cc(C#N)c(N)c2C(=O)c2ccc(Cl)cc2Cl)c1 | 63.4% | 50.3% | 64.2% | 63.6% | 59% | -27.5% (active) | 42.7 | 48.9% | 78.8 | 36.9% | 28.3% | 68.8% | 74.4 | 53.3% | 23.5% | 38.6% | 30.4% | 48.3% | -37.1% (active) | 26.8%
11 | O=C(CSc1nc2ccccc2c(=O)n1-c1ccc(Cl)cc1)Nc1ccc(-c2nc3ccc([N+](=O)[O-])cc3[nH]2)cc1 | 53.7% | 21.7% | 42.7% | 36% | 21.1% | 34.4% | 35.9 | 42.9% | 89.9 | 40.8% | 81.7% | -87.5% (active) | 92.6 | 64.2% | 19.4% | 11.8% | 61.3% | -2.07% (active) | 39.6% | 64.2%
12 | COc1cc2oc(-c3cccc(C(=O)Nc4ccc(Cl)cc4)c3)cc(=O)c2c(OCCNC(=O)[C@@H](N)CO)c1OC | 48.4% | -56.9% (active) | 3.78% (active) | -67.8% (active) | -74.9% (active) | 78.5% | 54.7 | 43.9% | 138 | 45.9% | 177% | 26.3% | 60.9 | 57.9% | 89.5% | 53.8% | 102% | 58.9% | 15.7% | -37.7% (active)
13 | COC(=O)CNC(=O)COc1c(OC)c(OC)cc2oc(-c3cccc(C(=O)Nc4ccc(Cl)cc4)c3)cc(=O)c12 | -24.3% (active) | -26.1% (active) | -1.24% (active) | 58.7% | 20.5% | 12.7% | 64.1 | 41% | 130 | 55.8% | 119% | -69% (active) | 90.7 | 58.4% | 55.6% | -3.95% (active) | 47.5% | 1.95% (active) | 28.5% | 51.4%
14 | Cn1cc(-c2nnc(N)nc2-c2c[nH]c3ccccc23)c2cc(Br)cnc21 | 40.1% | 45.9% | 54.8% | 73% | 49.2% | 46.2% | 46.6 | 56.1% | 61.4 | 24.3% | 81.9% | 62% | 94.3 | 35.6% | 65.1% | 77.3% | -5.86% (active) | 17% | 5.61% (active) | 57.8%
15 | O=C(Nc1ccc(OCC(=O)c2ccc(Cl)cc2)cc1)Nc1ccc(Cl)c(C(F)(F)F)c1 | 26% | 27.4% | 48.1% | 19.8% | 32.7% | -35.4% (active) | 16.9 | 58% | 71.9 | 41.1% | 0.685% (active) | 30.1% | 61.2 | 39.9% | 34% | 18% | 57.6% | 76% | 51.5% | 47.7%
